# Hit rate of the full screen: of about 360,000 compounds, about 2,800 (0.78%) were called active. Rule as the data show it: active = inhibition above about 26%; inactive = the rest. The entries come from a sample that favours actives as a whole.
# System: Nicotinate-nucleotide adenylyltransferase NadD (Staphylococcus aureus N315)
# Assay: S. aureus NadD enzyme activity blockers – biochemical, colorimetric, uHTS, primary screen (AID 602399)
# Settings: purified NadD enzyme, colorimetric absorbance read-out; at 20 µM; stronger effect = higher value
row,Structure (SMILES),inhibition
1,CCOC(=O)N1CCC(N2Cc3cccc(C(=O)Nc4c(C)cccc4CC)c3C2=O)CC1,8.26% (inactive)
2,O=C(O)CCCC(=O)N1N=C(c2ccco2)CC1c1ccco1 (centres undefined),2.35% (inactive)
3,O=C(Nc1ccc(N2CCN(C(=O)c3cccs3)CC2)cc1)c1cccnc1Cl,4.87% (inactive)
4,CCCCc1cc(=O)oc2c(C)c(OCC(=O)N3CCC(C(N)=O)CC3)ccc12,-1.4% (inactive)
5,CC(C)CN1CCNC(=O)C1CC(=O)N(C)CC1CCOCC1 (centres undefined),-2.31% (inactive)
6,Cc1nn(-c2ccccc2)c(C)c1/C=N/NC(=O)CSc1nc2ccccc2c(=O)n1-c1ccccc1,30.2% (active)
7,CCCCC(=O)Nc1c2c(nn1-c1ccc([N+](=O)[O-])cc1)CS(=O)(=O)C2,-6.61% (inactive)
8,O=C1CC2(CC(c3ccc(Cl)cc3)=NO2)C(=O)N1c1ccccc1 (centres undefined),-6.96% (inactive)
9,CC(c1ccccn1)N(C)C(=O)c1ccc2nc(Cc3cccc(Cl)c3)oc2c1 (centres undefined),-8.59% (inactive)
10,CC(=O)Nc1ccc(S(=O)(=O)N2CCC(C(=O)NC3CC3)CC2)cc1,3.08% (inactive)
11,Cc1ccc(C(=O)COC(=O)c2cccc(N3C(=O)c4c(C)nc5ccccc5c4C3=O)c2)cc1C,29.7% (active)
12,CC/C(=N\NC(=O)c1ccccc1Cl)c1ccc(Br)s1,-6.6% (inactive)
13,Cc1cccc(NC(=O)CSC(N)=O)c1C,-2.73% (inactive)
14,COc1cccc(-n2c(=S)sc3c(=O)n(-c4ccccc4OC)c(SCC4OCCO4)nc32)c1,-4.72% (inactive)
15,CNC[C@H]1Oc2c(NC(=O)C3CCCCC3)cccc2C(=O)N([C@H](C)CO)C[C@@H]1C,0.223% (inactive)
16,CCCCN(C=O)c1c(CC)nc2c(OCc3ccccc3C(=O)OC)cccn12,3.2% (inactive)
17,Cc1ccc(S(=O)(=O)NC(=O)COc2ccccc2C)cc1,-3.06% (inactive)
18,CCC(C)Cn1c(O)cc2nn(-c3nc4ccccc4s3)c(=O)c-2c1C (centres undefined),81.3% (active)
19,O=C1/C(=C/c2coc3ccc(O)cc3c2=O)SC(=S)N1c1ccccc1,44.8% (active)
20,CCOC(=O)CC1COCCN1C(=O)c1cc(COc2ccc(F)c(F)c2)on1 (centres undefined),-4.39% (inactive)
21,COc1cccc(C(=O)NC(=O)Nc2nc(C)cc(C(F)(F)F)n2)c1,1.69% (inactive)

row,Structure (SMILES),inhibition
1,C[C@@H]1CN([C@H](C)CO)C(=O)CCCn2nncc2CO[C@@H]1CN(C)S(=O)(=O)c1cccc(C#N)c1,4.94% (inactive)
2,COc1ccc(Cc2nnc(SCC(=O)N(c3ccccc3)C(C)C)n(N)c2=O)cc1,-0.371% (inactive)
3,CCCCc1ccc(NC(=S)N2CCCC(CO)C2)cc1 (centres undefined),-0.962% (inactive)
4,Cc1ccc(S(=O)(=O)N(C)C)cc1NC(=O)C1Cc2ccccc2CN1C(=O)c1ccco1 (centres undefined),2.17% (inactive)
5,NNc1cccc(C=Cc2ccccc2)cc1=O,33.2% (active)
6,Cc1ccn2c(-c3csc(Nc4ccc(C(=O)O)cc4)n3)c(C)nc2c1,-7.16% (inactive)
7,COC(=O)[C@@]1(Cc2ccc(OC)cc2)[C@H]2c3cc(C(=O)N4CCCC4)n(Cc4ccc(OC(F)(F)F)cc4)c3C[C@H]2CN1C(=O)c1ccccc1,15.7% (inactive)
8,O=C(Nc1ccc(Br)cn1)C1CCN(S(=O)(=O)c2cccs2)CC1,-7.26% (inactive)
9,COc1ccc(NS(=O)(=O)c2cc(NC(=O)CC(=O)c3ccc([N+](=O)[O-])cc3)ccc2C)cc1,44.2% (active)
10,C=CCN1C(=O)C(O)(CC(=O)c2ccccn2)c2ccccc21 (centres undefined),13.4% (inactive)
11,COc1ccc(N2CCN(c3ccc([N+](=O)[O-])nc3)CC2)cc1,1.06% (inactive)
12,COC(=O)CC(CC(=O)OC)n1cccc1,-1.87% (inactive)
13,COC(=O)c1ccc(S(=O)(=O)N(CCO)Cc2ccccc2)n1C,-0.726% (inactive)
14,Cc1noc(C)c1S(=O)(=O)Nc1ccc(C(=O)N2CCN(c3ccc(F)cc3)CC2)cc1,10.7% (inactive)
15,O=C1CC2(CCCC2)Oc2ccc(Cl)cc21,-1.24% (inactive)
16,COCCCn1c(C(=O)NC2CCCCC2)cc2c(=O)n3cccc(C)c3nc21,2.49% (inactive)
17,O=C(CSc1nc(C2CC2)nc2ccccc12)Nc1cccc(O)c1,4.64% (inactive)
18,CC12CN(Cc3ccccc3)CC(C)(CN(Cc3ccccc3)C1)C2=NO,-2.69% (inactive)
19,COc1ccc(-c2nc3cnccn3c2NC(C)(C)CC(C)(C)C)cc1O,-3.5% (inactive)
20,O=C(Nc1nc2ccc([N+](=O)[O-])cc2s1)c1ccc(S(=O)(=O)N2CCCc3ccccc32)cc1,34.4% (active)
21,C=CC1=C(C(=O)O)N2C(=O)[C@@H](NC(=O)/C(=N/OCC(=O)O)c3csc(N)n3)[C@H]2SC1,94.8% (active)

row,Structure (SMILES),inhibition
1,Cc1ccc(N=C2NC(=O)/C(=C/C=C/c3ccco3)S2)cc1C,37.2% (active)
2,C=C1c2cccc(OC)c2O[C@H](C(=O)OCC)[C@@H]1CCCCCC,52.4% (active)
3,CCC1C(C#N)=C(SC)NC2=C1C(=O)CC(C)(C)C2 (centres undefined),0.666% (inactive)
4,NS(=O)(=O)c1ccc(NS(=O)(=O)/C=C/c2ccccc2)cc1,-1.06% (inactive)
5,CCn1c(SCC(=O)Nc2ccc(C)cc2)nc2nc3c(cc2c1=O)CCCC3,8.14% (inactive)
6,CCc1[nH]nc(C(=O)N2CCCC(CO)(Cc3ccc(F)cc3F)C2)c1C (centres undefined),1.03% (inactive)
7,CCC(c1nnnn1Cc1ccco1)N(Cc1cc2cc(OC)ccc2[nH]c1=O)C1CCCCC1 (centres undefined),31.2% (active)
8,CC(=O)NCCn1c(SCC(=O)Nc2ccc(C)cc2)nc2ccccc2c1=O,-6.19% (inactive)
9,CC(NC(=O)C(=O)N/N=C/c1ccc(Cl)cc1)c1ccccc1 (centres undefined),-0.376% (inactive)
10,Cc1ccc(NC(=O)c2sc3nc(N)c(C#N)cc3c2N)cc1,12.7% (inactive)
11,CCc1ccc(OCC(=O)NCC(c2ccc(Cl)cc2)N2CCCCC2)cc1 (centres undefined),-9.2% (inactive)
12,CCCCCOC(=O)C1=C(C)Nc2nnnn2C1c1ccc(OC)c(OC)c1OC (centres undefined),-2.88% (inactive)
13,C/C(=N\NC(=O)COc1c(C)cccc1C)c1cccs1,-5.85% (inactive)
14,O=C(O)c1ccc(COCC(F)(F)F)cc1,57.7% (active)
15,CCOc1ccc(NC(=O)c2ccc(NC(=O)COC(=O)c3ccc(NC(=O)CC#N)cc3)cc2)cc1,39.8% (active)
16,CN(C)c1ccc(-n2cccc2/C=C2/SC(=Nc3ccc(F)cc3)NC2=O)cc1,24.9% (active)
17,O=C(NCc1ccccc1Cl)c1ccc2c(=O)n(CC3CCCO3)c(=S)[nH]c2c1 (centres undefined),-3.54% (inactive)
18,CC(NC(=S)Nc1ccc(S(N)(=O)=O)cc1)c1ccc2c(c1)OCO2 (centres undefined),-0.72% (inactive)
19,O=C1Nc2cc(Cl)c(Cl)cc2N(O)N1c1cc(Cl)cc(Cl)c1,-1.38% (inactive)
20,CCOc1ccc(/C(O)=C2\C(=O)C(=O)N(c3ccc(OC)cc3)C2c2ccccc2[N+](=O)[O-])cc1 (centres undefined),-0.376% (inactive)
21,C/C(CC(C)C)=N\Oc1nc(C)cc(C)n1,-5.32% (inactive)

row,Structure (SMILES),inhibition
1,COc1ccc(NS(=O)(=O)c2cc(NC(=O)COc3ccccc3F)ccc2OC)cc1,-11.4% (inactive)
2,O=C(Cc1csc(Nc2nc(=S)[nH]c3ccccc23)n1)NCCCN1CCN(c2cccc(Cl)c2)CC1,43.9% (active)
3,Cc1cc(OCCCC(=O)Nc2cc(S(=O)(=O)N3CCOCC3)ccc2N2CCOCC2)ccc1Cl,-12.2% (inactive)
4,Cn1c2ccccc2c(=O)c2c(=O)n(Cc3ccco3)c(COc3ccccc3)nc21,42.5% (active)
5,NS(=O)(=O)c1ccc(NC(=O)COC(=O)c2c3c(nc4ccccc24)/C(=C\c2ccc4c(c2)OCO4)CCC3)cc1,54.7% (active)
6,Cc1cc(C)c(OCC(=O)N(Cc2cccs2)C2CCS(=O)(=O)C2)c(C)c1 (centres undefined),-1.96% (inactive)
7,COc1ccc(-c2ccc3[nH]c4c(c3c2)CCN2C[C@H]3[C@H](C)ON(C)[C@H]3C[C@@H]42)cc1,-7.97% (inactive)
8,CCn1c(SCC(=O)Nc2ccc(S(=O)(=O)Nc3onc(C)c3C)cc2)nnc1-c1ccccc1,7.88% (inactive)
9,CN(C)Cc1c(C(=O)N/N=C/c2ccccc2OCc2ccc(F)cc2)nnn1-c1nonc1N,5.11% (inactive)
10,O=C1/C(=C\c2ccc([N+](=O)[O-])cc2)CS(=O)(=O)C/C1=C/c1ccc([N+](=O)[O-])cc1,35.3% (active)
11,O=C(CSc1ccccc1)Nc1cc(Cl)ccc1Oc1ccccc1,6.26% (inactive)
12,CC1CCN(C(=O)Cn2cc(C(=O)c3ccco3)c3ccccc32)CC1,3.46% (inactive)
13,CCN(CC)S(=O)(=O)c1cccc(-c2n[nH]c(=S)n2/N=C/c2ccc(C(=O)OC)cc2)c1,24.3% (inactive)
14,O=C(CCc1ccccc1)NNc1ccc(F)cc1,-2.34% (inactive)
15,CN1/C(=c2/s/c(=C3/C(=O)N(c4ccccc4)NC3=Nc3ccccc3)n(C)c2=O)C(C)(C)c2ccccc21,57.3% (active)
16,C#CCOCCOCCOCCNc1nc(N2CCN(C(=O)C([C@@H](C)O)n3cc([C@@H](N)CCCCN)nn3)CC2)nc(N2CCN(C(=O)[C@H](CCCCN)n3cc(CN)nn3)CC2)n1 (some centres undefined),-6.21% (inactive)
17,Cc1cccc(C)c1-n1nnnc1C1(C)CCC(=O)N1CCOc1ccccc1 (centres undefined),-5.82% (inactive)
18,Cc1c(OC(C)C(=O)NCC2CCC(C(=O)O)CC2)ccc2c1oc(=O)c1ccccc12 (centres undefined),4.05% (inactive)
19,O=C(Nc1ccccc1)c1cc2ccccc2[nH]1,1.14% (inactive)
20,Cc1nn2c(c1-c1ccccc1)N=C(c1ccco1)CC2c1ccccc1 (centres undefined),35.5% (active)
21,O=C1OC(NC(=O)c2ccccc2)C(N2CCOCC2)=C1Cl (centres undefined),-2.17% (inactive)

# Reference: PubChem BioAssay AID602399 (Sanford-Burnham Center for Chemical Genomics, 2012)
